Experimental data taken from PubChem BioAssay (Tox21).
Results filed as inconclusive are left out. The source made the active and inactive calls. Unless noted, the call rests on the fitted dose curve; in most records, active means well fitted curve in the direction sought with a large enough effect in the repeat runs; inconclusive means weak or mixed curves; inactive means no such curve, though single readings can be large; an effect the other way counts as inactive or inconclusive.

Key:
[1] = qHTS assay to identify small molecule agonists of the vitamin D receptor (VDR) signaling pathway - cell viability counter screen (AID 743224); further: series mostly up to about 63 µM; on the % scale 0 is the no-effect control and ±100 the full control effect; nearly all actives have a fitted effect of over 50% in size
Summary of the method: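 VDR-bla cell line, quantitative HTS format; 16 h compound incubation (37C, 5% CO2); ATP-based CellTiter-Glo luminescence measured in the reporter assay wells.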

[2] = qHTS assay to identify small molecule antagonists of the vitamin D receptor (VDR) signaling pathway - cell viability counter screen (AID 743225); further: on the % scale 0 is the no-effect control and ±100 the full control effect; nearly all actives have a fitted effect of over 50% in size
Summary of the method: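 Read-out: CellTiter-Glo luminescence measured 30 min after reagent addition at room temperature. Cells were VDR-bla HEK 293T exposed 16 h at 37C, 5% CO2, to compound with 3 nM final calcitriol agonist.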

[3] = qHTS assay to identify small molecule agonists of the NFkB signaling pathway (AID 1159509; active means well fitted curve in the direction sought with a large enough effect in the signal ratio in the repeat runs, not every such curve was filed as active; the % refers to the signal ratio; further: series mostly up to about 61 µM; on the % scale 0 is the no-effect control and ±100 the full control effect)
Summary of the method: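 NFkB-bla ME-180 cells carry a beta-lactamase reporter under an NF-kB response element. They were plated overnight, then exposed to compounds for 5 h at 37 C. Read-out is LiveBLAzer FRET after 1.5 hr at room temperature (405 nm excitation; 460/530 nm emission).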

[4] = qHTS assay to identify small molecule agonists of the NFkB signaling pathway - cell viability counter screen (AID 1159515; calls by dose curve; further: series mostly up to about 61 µM; on the % scale 0 is the no-effect control and ±100 the full control effect; nearly all actives have a fitted effect of over 55% in size)
Summary of the method: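 Viability in NFkB-bla ME-180 cells was measured by CellTiter-Glo luminescence, 30 min room temperature, in wells already treated 5 hr with compounds and read for reporter FRET.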

[5] = qHTS assay to identify small molecule agonists of the endoplasmic reticulum stress response signaling pathway (AID 1159516; active means well fitted activation curve with a large enough effect in the signal ratio in the repeat runs, not every such curve was filed as active; the % refers to the signal ratio; further: on the % scale 0 is the no-effect control and ±100 the full control effect)
Summary of the method: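 ER stress element reporter (bla) in HeLa. 1,500 cells/well, overnight attachment; 5 hr compound; 2 hr RT substrate; dual-emission fluorescence.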

[6] = qHTS assay to identify small molecule agonists of the endoplasmic reticulum stress response signaling pathway - cell viability counter screen (AID 1159517; calls by dose curve;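 further: HeLa cells carrying an ER stress response element beta-lactamase reporter; series mostly up to about 61 µM; on the % scale 0 is the no-effect control and ±100 the full control effect; nearly all actives have a fitted effect of over 50% in size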)
Summary of the method: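 ESRE-bla HeLa cells, 1,500 per well, seeded overnight then treated with compounds for 5 hr at 37 C. After the beta-lactamase read, viability in the same wells is measured by CellTiter-Glo luminescence after 30 min at room temperature.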

[7] = qHTS assay to identify small molecule antagonists of the retinoid-related orphan receptor gamma (ROR-gamma) signaling pathway - cell viability counter screen (AID 1159520); further: on the % scale 0 is the no-effect control and ±100 the full control effect; nearly all actives have a fitted effect of over 50% in size
Summary of the method: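 Tet-on ROR gamma CHO cells were given compounds for 2 hr, then doxycycline hyclate at 1 uM final, and incubated 16 hr at 37 C. Viability was measured as ATP content by CellTiter-Glo luminescence.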

[8] = target: Nuclear receptor ROR-gamma (Homo sapiens) (UniProt P51449); experiment: qHTS assay to identify small molecule antagonists of the retinoid-related orphan receptor gamma (ROR-gamma) signaling pathway (AID 1159521)
Summary of the method: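 CHO Tet-on RORγ, RORE-luc reporter. Cpd 2 h pre-incubation, then dox hyclate 1 uM final, 16 h, 37 C/5% CO2. ONE-Glo luminescence; decrease = antagonist.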

[9] = qHTS assay to identify small molecule agonists of the AP-1 signaling pathway - cell viability counter screen (AID 1159525; calls by dose curve; further: nearly all actives have a fitted effect of over 55% in size)
Summary of the method: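 AP-1-bla ME-180 cells in Opti-MEM with 0.5% dialyzed FBS, compound exposure 5 h at 37 C in 15-point titration. Viability read in the same wells as ATP content by CellTiter-Glo luminescence, normalised to tetra-n-octylammonium bromide and DMSO controls.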

[10] = qHTS assay to identify small molecule agonists of the AP-1 signaling pathway (AID 1159526; calls by dose curve; further: on the % scale 0 is the no-effect control and ±100 the full control effect)
[11] = target: Retinoic acid receptor RXR-alpha (Homo sapiens) (UniProt P19793); experiment: qHTS assay to identify small molecule agonists of the RXR signaling pathway (AID 1159527; calls by dose curve; further: on the % scale 0 is the no-effect control and ±100 the full control effect; nearly all actives have a fitted effect of over 35% in size)
Retinoic acid receptor RXR-alpha (Homo sapiens), sequence (P19793 whole entry, looked up): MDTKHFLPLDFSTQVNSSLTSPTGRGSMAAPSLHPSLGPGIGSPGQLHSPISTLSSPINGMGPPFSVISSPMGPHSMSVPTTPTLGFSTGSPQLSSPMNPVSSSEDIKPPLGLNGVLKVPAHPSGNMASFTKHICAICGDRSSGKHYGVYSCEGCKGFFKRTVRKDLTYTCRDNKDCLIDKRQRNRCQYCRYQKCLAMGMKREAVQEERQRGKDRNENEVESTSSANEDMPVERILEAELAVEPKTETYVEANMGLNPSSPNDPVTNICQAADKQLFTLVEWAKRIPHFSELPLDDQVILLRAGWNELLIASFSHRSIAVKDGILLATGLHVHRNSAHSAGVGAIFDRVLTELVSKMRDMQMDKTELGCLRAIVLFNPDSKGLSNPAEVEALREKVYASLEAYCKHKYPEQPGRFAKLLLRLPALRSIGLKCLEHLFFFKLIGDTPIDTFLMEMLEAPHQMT
Summary of the method: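 Read-out: beta-lactamase FRET ratio (405 nm excitation, 460 and 530 nm emission) after 2 hr substrate loading at room temperature. Cells were RXR-alpha-UAS-bla HEK 293T treated with compounds for 16 hr in 2% charcoal-stripped FBS medium.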

[12] = qHTS assay to identify small molecule agonists of the RXR signaling pathway - cell viability counter screen (AID 1159529)
Summary of the method: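 HEK 293T RXRa-bla cells, 2% CS-FBS; 5 h settle; cpd 16 h 37 C, 5% CO2; CellTiter-Glo 30 min RT, luminescence. Tetraoctyl ammonium bromide as positive control.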

[13] = qHTS assay to identify small molecule antagonists of the retinoid acid receptor (RAR) signaling pathway - cell viability counter screen (AID 1159551); further: on the % scale 0 is the no-effect control and ±100 the full control effect; nearly all actives have a fitted effect of over 35% in size
Summary of the method: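 Following overnight attachment, C3RL4 reporter cells received DMSO-dissolved compounds and then retinol (1 uM final). Six hours later at 37 C, ATP content was measured by CellTiter-Glo luminescence.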

[14] = qHTS assay to identify small molecule antagonists of the retinoic acid receptor (RAR) signaling pathway (AID 1159552)
Summary of the method: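 Cells of the C3RL4 line were seeded, incubated overnight, then dosed with compounds in DMSO followed immediately by retinol (1 uM final). Six hours later luciferase detection reagent went in; signal was measured after 30 min at RT.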

[15] = qHTS assay to identify small molecule agonists of the retinoic acid receptor (RAR) signaling pathway (AID 1159553); further: on the % scale 0 is the no-effect control and ±100 the full control effect
Summary of the method: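 Cell line C3RL4, RARE luciferase reporter. Treatment: compounds in DMSO, 6 hr, 37 C, 5% CO2, after overnight plating. Detection: luminescence, 30 min RT after reagent.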

[16] = qHTS assay to identify small molecule antagonists of the estrogen related receptor (ERR) signaling pathway - cell viability counter screen (AID 1224818)
Summary of the method: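 Here, ERR cells are plated at 2,000 cells per well, allowed 6 h to attach, and treated with compounds in DMSO for 17.5 h at 37 C. CellTiter-Fluor is then added and fluorescence read after 30 min.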

[17] = qHTS assay to identify small molecule antagonists of the estrogen related receptor signaling pathway with the pleiotropic PPARgamma coactivator (PGC) cell viability counter screen (AID 1224822)
Summary of the method: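 qHTS format, DMSO compound stocks pin-transferred onto PGC/ERR cells 6 h after plating; 17.5 h exposure at 37 C, then CellTiter-Fluor fluorescence.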

OC1CCCCC1c1ccccc1 (stereo unspecified)
inactive: Potency [1] | Potency [2] | outcome [3] | outcome [4] | outcome [5] | outcome [6] | outcome [7] | Potency [8] | Potency [9] | outcome [10] | Potency [11] | Potency [12] | outcome [13] | Potency [14] | Potency [15]

O=c1n(CCO)c(=O)n(CCO)c(=O)n1CCO
inactive: Potency [1] | Potency [2] | outcome [3] | outcome [4] | outcome [5] | outcome [6] | outcome [7] | Potency [8] | Potency [9] | outcome [10] | Potency [11] | Potency [12] | outcome [13] | Potency [14] | Potency [15]

CCCCOCCOCCOCCCC
inactive: Potency [1] | Potency [2] | outcome [3] | outcome [4] | outcome [5] | outcome [6] | outcome [7] | Potency [8] | Potency [9] | outcome [10] | Potency [11] | Potency [12] | outcome [13] | Potency [14] | Potency [15]

CCO[Si](CCC1CCC2OC2C1)(OCC)OCC (stereo unspecified)
inactive: Potency [1] | Potency [2] | outcome [3] | outcome [4] | outcome [5] | outcome [6] | outcome [7] | Potency [8] | Potency [9] | outcome [10] | Potency [11] | Potency [12] | outcome [13] | Potency [14] | Potency [15]

CCOC(=O)c1cccc(N)c1
inactive: Potency [1] | Potency [2] | outcome [3] | outcome [4] | outcome [5] | outcome [6] | outcome [7] | Potency [8] | Potency [9] | outcome [10] | Potency [11] | Potency [12] | outcome [13] | Potency [14] | Potency [15]

CC(=O)Nc1c(I)cc(I)c(C(=O)O)c1I
inactive: Potency [1] | Potency [2] | outcome [3] | outcome [4] | outcome [5] | outcome [6] | outcome [7] | Potency [8] | Potency [9] | outcome [10] | Potency [11] | Potency [12] | outcome [13] | Potency [14] | Potency [15]

CCOC(=O)CCC(C)=O
inactive: Potency [1] | Potency [2] | outcome [3] | outcome [4] | outcome [5] | outcome [6] | outcome [7] | Potency [8] | Potency [9] | outcome [10] | Potency [11] | Potency [12] | outcome [13] | Potency [14] | Potency [15]

N[C@H]1CN(c2c(F)cc3c(=O)c(C(=O)O)cn(C4C[C@H]4F)c3c2Cl)CC12CC2 (stereo partly specified)
inactive: Potency [1] | Potency [2] | outcome [3] | outcome [4] | outcome [5] | outcome [6] | outcome [7] | Potency [8] | Potency [9] | outcome [10] | Potency [11] | Potency [12] | outcome [13] | Potency [14] | Potency [15]

COc1ccc2c(c1)CCCC2=O
inactive: Potency [1] | Potency [2] | outcome [3] | outcome [4] | outcome [5] | outcome [6] | outcome [7] | Potency [8] | Potency [9] | outcome [10] | Potency [11] | Potency [12] | outcome [13] | Potency [14] | Potency [15]

C=C[Si](OC(=C)C)(OC(=C)C)OC(=C)C
inactive: Potency [1] | Potency [2] | outcome [3] | outcome [4] | outcome [5] | outcome [6] | outcome [7] | Potency [8] | Potency [9] | outcome [10] | Potency [11] | Potency [12] | outcome [13] | Potency [14] | Potency [15]

CN(C(=O)c1c(O)c2ccccc2n(C)c1=O)c1ccccc1
inactive: Potency [1] | Potency [2] | outcome [3] | outcome [4] | outcome [5] | outcome [6] | outcome [7] | Potency [8] | Potency [9] | outcome [10] | Potency [11] | Potency [12] | outcome [13] | Potency [14] | Potency [15]

CN1N=C(C(N)=O)CCC1=O
inactive: Potency [1] | Potency [2] | outcome [3] | outcome [4] | outcome [5] | outcome [6] | outcome [7] | Potency [8] | Potency [9] | outcome [10] | Potency [11] | Potency [12] | outcome [13] | Potency [14] | Potency [15]

Cc1cccn2c(=O)c(-c3nnn[nH]3)cnc12
inactive: Potency [1] | Potency [2] | outcome [3] | outcome [4] | outcome [5] | outcome [6] | activity, negative = cytotoxicity [7] 0.0857% [at 19 µM] | Potency [8] | viability change, negative = cytotoxic [9] -0.287% [at 15.8 µM] | outcome [10] | Potency [11] | Potency [12] | activity change, negative = cytotoxicity [13] 2.52% [at 19 µM] | activity, negative = inhibition [14] 1.95% [at 19 µM] | Potency [15]

CC(=O)CC(C)(C)C1CCCCC1
inactive: Potency [1] | Potency [2] | outcome [3] | outcome [4] | outcome [5] | outcome [6] | outcome [7] | Potency [8] | Potency [9] | outcome [10] | Potency [11] | Potency [12] | outcome [13] | Potency [14] | Potency [15]

CCC(C)C1CCCCC1=O (stereo unspecified)
inactive: Potency [1] | Potency [2] | outcome [3] | outcome [4] | outcome [5] | outcome [6] | outcome [7] | Potency [8] | Potency [9] | outcome [10] | Potency [11] | Potency [12] | outcome [13] | Potency [14] | Potency [15]

c1ccc(CC2=NCCN2)cc1
inactive: Potency [1] | Potency [2] | outcome [3] | outcome [4] | outcome [5] | outcome [6] | outcome [7] | Potency [8] | Potency [9] | outcome [10] | Potency [11] | Potency [12] | outcome [13] | Potency [14] | Potency [15]

NS(=O)(=O)c1ccc(C(=O)O)cc1
inactive: Potency [1] | Potency [2] | outcome [3] | outcome [4] | outcome [5] | outcome [6] | outcome [7] | Potency [8] | Potency [9] | outcome [10] | Potency [11] | Potency [12] | outcome [13] | Potency [14] | Potency [15]

CC(C)CNCC(C)C
inactive: Potency [1] | Potency [2] | outcome [3] | outcome [4] | outcome [5] | outcome [6] | outcome [7] | Potency [8] | Potency [9] | outcome [10] | Potency [11] | Potency [12] | outcome [13] | Potency [14] | Potency [15]

CCN1CCC[C@H]1CNC(=O)c1cc(S(N)(=O)=O)ccc1OC
inactive: Potency [1] | Potency [2] | outcome [3] | outcome [4] | outcome [5] | outcome [6] | outcome [7] | Potency [8] | Potency [9] | outcome [10] | Potency [11] | Potency [12] | outcome [13] | Potency [15] | outcome [16] | outcome [17]
